# Test results taken from PubChem BioAssay (NCATS).
# Results filed as inconclusive are left out. A number with no mark means an inactive call. Activity calls are given as the source filed them. Calls follow the shape of the dose curve; as a rule, active = well fitted inhibition curve with a large enough effect; inconclusive = small, poorly fitted or top-dose-only effect; inactive = flat fitted curve, though single readings scatter.
# System: Zika virus NS2B-NS3 protease
# Experiment: Primary screen GU AMC qHTS for Zika virus inhibitors (AID 1347154);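 also: 0% = no-inhibitor control and -100% = no-enzyme control; nearly all actives have a fitted effect of over 70% in size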
# Conditions: Zika NS2B-NS3 unlinked protease, AMC fluorogenic substrate; series mostly up to 54.1 µM; activity change, negative = inhibition: at the top concentration
# Excerpt: Avindra Nath, Ph.D., National Institute of Neurological Disorders and Stroke (NINDS), Bethesda, MD
# Radhakrishnan Padmanabhan, Ph.D., Georgetown University (GU), Washington D.C.
# Zika Virus causes congenital defects, including microcephaly and is associated with Guillain-Barre syndrome, eningoencephalitis and myelitis in infected adult. […] Using a target-based approach, we hope to establish a screening paradigm to uncover novel, cell-active NS2B-NS3 protease (Zika Virus) specific inhibitors from NCATS' collection of small molecules using qHTS.
# Early Translation Branch (ETB)
# National Center for Advancing Translational Sciences (NCATS), Rockville, MD
# National Institute of Health (NIH), Bethesda, Maryland
# Padmanabhan lab provided the NS2B hydrophilic domain and NS3 protease domain in a noncovalent complex used for the unlinked assay. Control compound aprotinin is obtained from Thermo Scientific (#78432; Waltham, Massachusetts). NS2B-NS3 AMC substrate (Bz-Nle-Lys-Arg-Arg-AMC; Nle-KRR-AMC) purchased from Bachem (#I-1995; Torrance, CA). Ac-VKTGKR-AMC purchased from Genscript or Bachem, Ac-FAAGKR-AMC purchased from Genscript, Ac-GLVKRR-AMC purchased from Genscript, Ac-LKKR-AMC purchased from Genscript.
# GU AMC unlinked NS2B-NS3 protease qHTS protocol
# Briefly, 3 microL of Zika virus unlinked NS2B-NS3 protease (25 nM for linked final concentration), in assay buffer (10 mM Tris-HCl pH 8.0 with 0.01% Tween 20) was dispensed into a 1,536-well solid-bottom black plate (Greiner Bio One, Monroe, NC). […] Plates were then read immediately on a ViewLux High-throughput CCD imager (PerkinElmer, Waltham, MA) equipped with standard UV fluorescence optics (340(30) nm excitation, 450(20) nm emission) then incubated (room temperature, protected from light) for 15 minutes (~20% conversion). The change in fluorescence intensity over the 15-minute reaction period was normalized against no-inhibitor and no-enzyme controls and the resulting percent inhibition data were fitted to a 4-parameter Hill equation. Aprotinin was used as the intraplate control.
SMILES,"activity change, negative = inhibition",Potency
CC(CN(C)C)C(C)(O)Cc1ccc(Cl)cc1 (stereo not given),-7.44%,–
CC(C)c1cc2c(cc1S(=O)(=O)O)[C@@]1(C)CCC[C@@](C)(C(=O)O)[C@@H]1CC2,-2.63%,–
CC(=O)N[C@@H](CC(C)C)C(=O)O,-1.25%,–
CC(=O)NS(=O)(=O)c1ccc(N)cc1,1.6%,–
Cc1cccc(Nc2ccccc2C(=O)O)c1C,-2.51%,–
CC(=O)OC[C@H]1O[C@@](COC(C)=O)(O[C@H]2O[C@H](COC(C)=O)[C@@H](OC(C)=O)[C@H](OC(C)=O)[C@H]2OC(C)=O)[C@@H](OC(C)=O)[C@@H]1OC(C)=O,3.34%,–
CCCCOC(=O)c1ccc(N)cc1,0.602%,–
CCOC(=O)OC(C)OC(=O)[C@@H]1N2C(=O)[C@@H](NC(=O)[C@H](N)c3ccccc3)[C@H]2SC1(C)C (stereo not given in full),0.203%,–
OCC(O)CS (stereo not given),-2.07%,–
C[C@@H](c1ncncc1F)C(O)(Cn1cncn1)c1ccc(F)cc1F (stereo not given in full),7.44%,–
Cc1[nH]c(C)c(Cl)c(=O)c1Cl,1.07% [at 25.8 µM],–
CCCCCC(N)=O,-1.47%,–
COc1ccc(-c2cc(=O)c3c(O)cc(O[C@@H]4O[C@H](CO[C@@H]5O[C@@H](C)[C@H](O)[C@@H](O)[C@H]5O)[C@@H](O)[C@H](O)[C@H]4O)cc3o2)cc1O,-8.67%,–
O=c1[nH]c2cc(C(F)(F)F)c(N3CCOCC3)cc2n(CP(=O)(O)O)c1=O,–,inactive
NC(N)=NCCN1CCCCCCC1,-2.2% [at 0.59 µM],–
O=c1[nH]cnc2nc[nH]c12,-4.47%,–
C[C@@H](N)C(=O)O,–,inactive
CCN(CC)CC1CCCCN1CC(=O)N1c2ccccc2C(=O)Nc2cccnc21 (stereo not given),0.0282%,–
O=C(/C=C/c1ccccc1)OCc1ccccc1,-8.06%,–
CCN(CC)CCc1nc(-c2ccccc2)no1,-1.69%,–

SMILES,"activity change, negative = inhibition",Potency
CN/C(=C\[N+](=O)[O-])NCCSCc1csc(CN(C)C)n1,-6.35%,–
CC(=O)[C@@]1(O)CC[C@H]2[C@@H]3C[C@H](C)C4=CC(=O)C=C[C@]4(C)[C@@]3(F)[C@@H](O)C[C@@]21C,-0.854%,–
O=C(OOC(=O)c1ccccc1)c1ccccc1,-3.25%,–
CN1CCCN=C1COC(=O)C(O)(c1ccccc1)C1CCCCC1 (stereo not given),-4.75%,–
COC(=O)c1ccccc1C(=O)c1ccc(OCCN2CCCCC2)cc1,5.9%,–
O=C(O)c1ccc(OCCCOc2ccc(C(=O)O)cc2)cc1,-0.954%,–
Cc1cc(-n2nc3ccc(Cl)cc3n2)c(O)c(C(C)(C)C)c1,4.08%,–
O=C(Cn1ccnc1[N+](=O)[O-])NCCO,-2.36%,–
CCCOC(=O)c1ccc(N)cc1,-0.834%,–
CCCC(O)C(CC)CO (stereo not given),-2.12%,–
CC1(C)S[C@@H]2[C@H](N=CN3CCCCCC3)C(=O)N2[C@H]1C(=O)O,6.58%,–
Cc1ncc(CO)c(CN)c1O,-11.9%,–
C[C@@H]1CCC[C@H](C)N1,-0.379%,–
COc1ccc(O)cc1,-1.98%,–
CC(=O)SC[C@@H](Cc1ccccc1)C(=O)NCC(=O)OCc1ccccc1,-5.05%,–
CC(C)C[C@@H](N)C(=O)O,-2.56% [at 25.8 µM],–
O=C(CN1CCNCC1)NC1CCCCC1,-0.678%,–
O=c1[nH]c(=O)c2ccccc2o1,-5.12%,–
COc1ccc(C(=O)NCc2ccc(OCCN(C)C)cc2)cc1OC,5.58%,–
COc1ccccc1OCC(O)CO (stereo not given),-1.33%,–
